# Experimental data published in PubChem BioAssay AID1159580 (chemical genetic matrix, 2015).
# About 2,000 (36%) of roughly 5,500 compounds were called active. Not shown: some 18% with an inconclusive outcome. The list shows a part of the results. Values without a mark were called inactive. Cut-off read from the data, not from the text of the source: active = normalized growth mostly below about 0.91 (no sharp cut-off); inconclusive = no clear call, values can overlap the other calls; inactive = mostly above about 0.92.
# Test: chemical genetic growth profiling, strain panel (AID 1159580);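 note: tested at 20 µM; growth read once vehicle control cultures reached saturation at 30 °C; 1 = growth at the plate median or of vehicle wells; lower values mean less growth of the strain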
# Conditions: S. cerevisiae deletion strains, growth OD
smiles,measurement,setting,value
CC[C@H](C)C(=O)O[C@H]1CCC=C2C=C[C@H](C)C(CCC3C[C@@H](O)CC(=O)O3)[C@H]21 (stereo partly drawn),normalized growth,"locus YAL021C, strain ccr4, stronger effect = lower value",0.894 (active)
same,normalized growth,"locus YAL026C, strain drs2, stronger effect = lower value",1.02
same,normalized growth,"locus YAL030W, strain snc1, stronger effect = lower value",0.997
same,normalized growth,"locus YBL061C, strain skt5, stronger effect = lower value",1.01
same,normalized growth,"locus YBR009C, strain hhf1, stronger effect = lower value",1
same,normalized growth,"locus YBR021W, strain FUR4, stronger effect = lower value",0.958
same,normalized growth,"locus YBR023C, strain chs3, stronger effect = lower value",1.01
same,normalized growth,"locus YBR171W, strain sec66, stronger effect = lower value",1.02
same,normalized growth,"locus YBR229C, strain ROT2, stronger effect = lower value",0.983
same,normalized growth,"locus YBR231C, strain swc5, stronger effect = lower value",0.95
same,normalized growth,"locus YBR279W, strain paf1, stronger effect = lower value",1
same,normalized growth,"locus YCL011C, strain gbp2, stronger effect = lower value",1.01
same,normalized growth,"locus YCL016C, strain dcc1, stronger effect = lower value",0.997
same,normalized growth,"locus YCL029C, strain bik1, stronger effect = lower value",0.969
same,normalized growth,"locus YCL061C, strain MRC1, stronger effect = lower value",1
same,normalized growth,"locus YCL069W, strain vba3, stronger effect = lower value",1
same,normalized growth,"locus YCR088W, strain abp1, stronger effect = lower value",1.01
same,normalized growth,"locus YDL005C, strain med2, stronger effect = lower value",0.988
same,normalized growth,"locus YDL035C, strain GPR1, stronger effect = lower value",0.981
same,normalized growth,"locus YDL040C, strain nat1, stronger effect = lower value",1
same,normalized growth,"locus YDL074C, strain BRE1, stronger effect = lower value",0.957
same,normalized growth,"locus YDL101C, strain DUN1, stronger effect = lower value",0.989
same,normalized growth,"locus YDL134C, strain PPH21, stronger effect = lower value",1.01
same,normalized growth,"locus YDL185W, strain tfp1, stronger effect = lower value",0.978
same,normalized growth,"locus YDL192W, strain arf1, stronger effect = lower value",0.972
same,normalized growth,"locus YDR001C, strain nth1, stronger effect = lower value",1
same,normalized growth,"locus YDR069C, strain doa4, stronger effect = lower value",1.01
same,normalized growth,"locus YDR101C, strain arx1, stronger effect = lower value",0.974
same,normalized growth,"locus YDR137W, strain rgp1, stronger effect = lower value",1.39 [resistant] (active)
same,normalized growth,"locus YDR150W, strain NUM1, stronger effect = lower value",0.997
same,normalized growth,"locus YDR159W, strain sac3, stronger effect = lower value",1.04
same,normalized growth,"locus YDR162C, strain NBP2, stronger effect = lower value",0.987
same,normalized growth,"locus YDR195W, strain ref2",1
same,normalized growth,"locus YDR297W, strain sur2, stronger effect = lower value",1
same,normalized growth,"locus YDR318W, strain mcm21, stronger effect = lower value",0.992
same,normalized growth,"locus YDR334W, strain swr1, stronger effect = lower value",0.997
same,normalized growth,"locus YDR335W, strain msn5, stronger effect = lower value",0.999
same,normalized growth,"locus YDR388W, stronger effect = lower value",0.981
same,normalized growth,"locus YDR392W, strain spt3, stronger effect = lower value",0.989
same,normalized growth,"locus YDR502C, strain sam2, stronger effect = lower value",1.02
same,normalized growth,"locus YEL003W, strain gim4, stronger effect = lower value",1.02
same,normalized growth,"locus YEL037C, strain rad23, stronger effect = lower value",1
same,normalized growth,"locus YEL061C, strain CIN8 (second series), stronger effect = lower value",0.999
same,normalized growth,"locus YEL061C, strain CIN8, stronger effect = lower value",0.99
same,normalized growth,"locus YER015W, strain faa2, stronger effect = lower value",1.01
same,normalized growth,"locus YER016W, strain bim1, stronger effect = lower value",0.999
same,normalized growth,"locus YER110C, stronger effect = lower value",0.968
same,normalized growth,"locus YER111C, strain swi4, stronger effect = lower value",0.995
same,normalized growth,"locus YER155C, strain BEM2 (second series), stronger effect = lower value",1.02
same,normalized growth,"locus YER155C, strain BEM2, stronger effect = lower value",0.967
same,normalized growth,"locus YER167W, strain BCK2, stronger effect = lower value",0.99
same,normalized growth,"locus YFR010W, strain ubp6, stronger effect = lower value",1.03
same,normalized growth,"locus YGL078C, strain dbp3, stronger effect = lower value",0.971
same,normalized growth,"locus YGL086W, strain mad1, stronger effect = lower value",0.956
same,normalized growth,"locus YGL167C, strain pmr1, stronger effect = lower value",0.996
same,normalized growth,"locus YGL173C, strain kem1, stronger effect = lower value",1.01
same,normalized growth,"locus YGL227W, strain vid30, stronger effect = lower value",1
same,normalized growth,"locus YGL240W, strain doc1, stronger effect = lower value",1.02
same,normalized growth,"locus YGL248W, strain PDE1, stronger effect = lower value",0.998
same,normalized growth,"locus YGL253W, strain hxk2, stronger effect = lower value",1.01
same,normalized growth,"locus YGR135W, strain pre9, stronger effect = lower value",1
same,normalized growth,"locus YGR252W, strain gcn5, stronger effect = lower value",1.03
same,normalized growth,"locus YHR013C, strain ard1, stronger effect = lower value",0.947
same,normalized growth,"locus YHR027C, strain rpn1, stronger effect = lower value",1.02
same,normalized growth,"locus YHR030C, strain SLT2, stronger effect = lower value",0.982
same,normalized growth,"locus YHR079C, strain IRE1 (second series), stronger effect = lower value",0.98
same,normalized growth,"locus YHR094C, strain hxt1, stronger effect = lower value",0.981
same,normalized growth,"locus YHR129C, strain ARP1, stronger effect = lower value",0.987
same,normalized growth,"locus YHR142W, strain chs7, stronger effect = lower value",1.01
same,normalized growth,"locus YHR200W, strain rpn10, stronger effect = lower value",0.978
same,normalized growth,"locus YIL066C, strain RNR3, stronger effect = lower value",0.989
same,normalized growth,"locus YIL073C, strain SPO22, stronger effect = lower value",0.975
same,normalized growth,"locus YIL125W, strain kgd1, stronger effect = lower value",0.99
same,normalized growth,"locus YIR030C, strain dcg1, stronger effect = lower value",0.981
same,normalized growth,"locus YJL092W, strain hpr5, stronger effect = lower value",1.01
same,normalized growth,"locus YJL095W, strain BCK1 (second series), stronger effect = lower value",1.01
same,normalized growth,"locus YJL095W, strain BCK1, stronger effect = lower value",1.03
same,normalized growth,"locus YJL115W, strain asf1, stronger effect = lower value",1
same,normalized growth,"locus YJL129C, strain trk1, stronger effect = lower value",1.04
same,normalized growth,"locus YJL134W, strain LCB3, stronger effect = lower value",0.977
same,normalized growth,"locus YJL154C, strain vps35, stronger effect = lower value",1
same,normalized growth,"locus YJL164C, strain tpk1, stronger effect = lower value",1.01
same,normalized growth,"locus YJL166W, strain qcr8, stronger effect = lower value",1.02
same,normalized growth,"locus YJL168C, strain set2, stronger effect = lower value",0.975
same,normalized growth,"locus YJL187C, strain SWE1 (second series), stronger effect = lower value",0.994
same,normalized growth,"locus YJL187C, strain SWE1, stronger effect = lower value",1
same,normalized growth,"locus YJR043C, strain POL32, stronger effect = lower value",0.978
same,normalized growth,"locus YKL009W, strain mrt4, stronger effect = lower value",0.864 (active)
same,normalized growth,"locus YKL068W, stronger effect = lower value",0.987
same,normalized growth,"locus YKL085W, strain MDH1 (second series), stronger effect = lower value",0.966
same,normalized growth,"locus YKL085W, strain MDH1, stronger effect = lower value",0.966
same,normalized growth,"locus YKL160W, strain elf1, stronger effect = lower value",1.01
same,normalized growth,"locus YKL190W, strain CNB1, stronger effect = lower value",0.993
same,normalized growth,"locus YKR001C, strain vps1, stronger effect = lower value",0.973
same,normalized growth,"locus YKR026C, strain gcn3, stronger effect = lower value",0.981
same,normalized growth,"locus YKR091W, strain srl3, stronger effect = lower value",1
same,normalized growth,"locus YLL001W, strain dnm1, stronger effect = lower value",1.01
same,normalized growth,"locus YLL026W, stronger effect = lower value",1.01
same,normalized growth,"locus YLL041C, strain sdh2, stronger effect = lower value",1
same,normalized growth,"locus YLR027C, strain aat2, stronger effect = lower value",1.01
same,normalized growth,"locus YLR039C, strain RIC1, stronger effect = lower value",1.15
same,normalized growth,"locus YLR058C, strain SHM2, stronger effect = lower value",0.989
same,normalized growth,"locus YLR102C, strain apc9, stronger effect = lower value",0.973
same,normalized growth,"locus YLR221C, strain rsa3, stronger effect = lower value",1.02
same,normalized growth,"locus YLR258W, strain gsy2, stronger effect = lower value",1.01
same,normalized growth,"locus YLR262C, strain YPT6 (second series), stronger effect = lower value",1.22 [resistant] (active)
same,normalized growth,"locus YLR262C, strain YPT6, stronger effect = lower value",1.07
same,normalized growth,"locus YLR268W, strain sec22, stronger effect = lower value",0.954
same,normalized growth,"locus YLR320W, strain mms22, stronger effect = lower value",1.02
same,normalized growth,"locus YLR330W, strain CHS5, stronger effect = lower value",0.991
same,normalized growth,"locus YLR342W, strain FKS1 (second series), stronger effect = lower value",1.03
same,normalized growth,"locus YLR342W, strain FKS1, stronger effect = lower value",1.01
same,normalized growth,"locus YLR357W, strain rsc2, stronger effect = lower value",1.01
same,normalized growth,"locus YLR370C, strain arc18, stronger effect = lower value",1
same,normalized growth,"locus YLR371W, strain rom2, stronger effect = lower value",0.955
same,normalized growth,"locus YLR384C, strain iki3, stronger effect = lower value",1.01
same,normalized growth,"locus YLR418C, strain cdc73, stronger effect = lower value",1
same,normalized growth,"locus YML016C, strain PPZ1, stronger effect = lower value",0.999
same,normalized growth,"locus YML032C, strain rad52, stronger effect = lower value",1.03
same,normalized growth,"locus YML120C, strain ndi1, stronger effect = lower value",1.02
same,normalized growth,"locus YML124C, strain tub3, stronger effect = lower value",0.983
same,normalized growth,"locus YMR058W, strain fet3, stronger effect = lower value",1.01
same,normalized growth,"locus YMR078C, strain ctf18, stronger effect = lower value",0.997
same,normalized growth,"locus YMR125W, strain sto1, stronger effect = lower value",1.02
same,normalized growth,"locus YMR129W, stronger effect = lower value",1
same,normalized growth,"locus YMR205C, strain PFK2, stronger effect = lower value",1.01
same,normalized growth,"locus YMR223W, strain ubp8, stronger effect = lower value",0.995
same,normalized growth,"locus YMR231W, strain pep5, stronger effect = lower value",0.996
same,normalized growth,"locus YMR307W, strain GAS1, stronger effect = lower value",1.07
same,normalized growth,"locus YNL067W, strain RPL9B, stronger effect = lower value",1
same,normalized growth,"locus YNL071W, strain lat1, stronger effect = lower value",1
same,normalized growth,"locus YNL209W, strain ssb2, stronger effect = lower value",1.02
same,normalized growth,"locus YNL233W, strain BNI4, stronger effect = lower value",1.01
same,normalized growth,"locus YNL248C, strain rpa49, stronger effect = lower value",1.02
same,normalized growth,"locus YNL250W, strain rad50, stronger effect = lower value",0.977
same,normalized growth,"locus YNL271C, strain bni1, stronger effect = lower value",0.977
same,normalized growth,"locus YNL298W, strain CLA4, stronger effect = lower value",0.968
same,normalized growth,"locus YNL307C, strain MCK1, stronger effect = lower value",0.978
same,normalized growth,"locus YNL322C, strain KRE1 (second series), stronger effect = lower value",1.01
same,normalized growth,"locus YNL322C, strain KRE1, stronger effect = lower value",0.989
same,normalized growth,"locus YNR049C, strain mso1, stronger effect = lower value",1.01
same,normalized growth,"locus YNR052C, strain pop2, stronger effect = lower value",0.966
same,normalized growth,"locus YOL012C, strain htz1",0.865
same,normalized growth,"locus YOL147C, strain pex11, stronger effect = lower value",0.994
same,normalized growth,"locus YOR001W, strain rrp6, stronger effect = lower value",1.01
same,normalized growth,"locus YOR061W, strain CKA2, stronger effect = lower value",0.985
same,normalized growth,"locus YOR069W, strain VPS5, stronger effect = lower value",0.981
same,normalized growth,"locus YOR070C, strain gyp1, stronger effect = lower value",1.02
same,normalized growth,"locus YOR080W, strain dia2, stronger effect = lower value",1
same,normalized growth,"locus YOR083W, strain WHI5, stronger effect = lower value",1.01
same,normalized growth,"locus YOR106W, strain vam3, stronger effect = lower value",1.04
same,normalized growth,"locus YOR136W, strain idh2, stronger effect = lower value",0.977
same,normalized growth,"locus YOR144C, strain elg1, stronger effect = lower value",0.977
same,normalized growth,"locus YOR184W, strain ser1, stronger effect = lower value",0.957
same,normalized growth,"locus YOR265W, strain rbl2, stronger effect = lower value",1
same,normalized growth,"locus YOR270C, strain vph1, stronger effect = lower value",0.999
same,normalized growth,"locus YOR290C, strain snf2, stronger effect = lower value",0.991
same,normalized growth,"locus YOR316C, strain cot1, stronger effect = lower value",0.983
same,normalized growth,"locus YPL051W, strain arl3, stronger effect = lower value",1.02
same,normalized growth,"locus YPL078C, strain atp4, stronger effect = lower value",1.01
same,normalized growth,"locus YPL106C, strain sse1, stronger effect = lower value",1.06
same,normalized growth,"locus YPL240C, strain hsp82, stronger effect = lower value",1.01
same,normalized growth,"locus YPL241C, strain CIN2, stronger effect = lower value",0.981
same,normalized growth,"locus YPR119W, strain clb2, stronger effect = lower value",0.979
same,normalized growth,"locus YPR141C, strain kar3, stronger effect = lower value",0.963
same,normalized growth,"locus YPR163C, strain tif3, stronger effect = lower value",0.992
same,normalized growth,"locus YPR167C, strain met16, stronger effect = lower value",1
same,normalized growth,"strain wtn01, stronger effect = lower value",0.935
